# Source: PubChem BioAssay (several laboratories)
# Only some compounds are listed: those with a hit (about 1.8% of all), similar ones and a draw of the others.
# ARNT TACC3 PPI: disruptors of ARNT/TACC3 protein interaction, primary screen, biochemical, AlphaScreen, single concentration | Transforming acidic coiled-coil-containing protein 3 (Homo sapiens), Q9Y6A5 | AlphaScreen His-ARNT PAS-B/GST-TACC3 binding, luminescence; TACC3 fragment carries E629A point mutation | inhibition, % at 9.99 µM | actives 0.66% (n = 390,000) | AID 623870, 2012;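 active = mean inhibition of replicates at least 50% and at least half of replicates each reaching 50%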;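 note: 0% = complete ARNT plus TACC3 wells and 100% = ARNT alone without TACC3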
# iPSC survival up: enhancers of single-cell hiPSC survival, primary screen, ATPlite luminescence; 100% = ROCK inhibitor wells, 0% = DMSO; survival enhancement, % at 20 µM; actives 0.044% (n = 360,000); AID 602274, 2012; in the data active = survival enhancement above about 18%;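 note: cells exposed to compounds for 16 hours before the ATP read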
# ABCB6 inh 2: ABCB6 transporter inhibitors, primary screen, K562-ABCB6 cells, flow cytometry, MLPCN library | ATP-binding cassette sub-family B member 6 (Homo sapiens), Q9NP58 | actives 0.19% (n = 360,000) | K562-ABCB6 porphyrin accumulation, 1 h; hits give low values | fluorescence ratio to DMSO, % at 10 µM;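 active = fluorescence ratio to DMSO below 75%, the collection mean minus 3 SD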;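 note: signal is porphyrin accumulated inside mitochondria; 100% equals median channel fluorescence of DMSO control wells; lower ratio means ABCB6 inhibition with less porphyrin fluorescence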
# CendR NRP1 mod: modulators of CendR peptide binding to NRP-1, primary screen, biochemical, fluorescence polarization, uHTS | Neuropilin-1 (Homo sapiens), O14786 | inhibition, % at 25 µM | actives 0.85% (n = 360,000) | AID 602438, 2012 | FAM-RPARPAR peptide binding to NRP-1;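 active = inhibition or corrected inhibition above about 18%, plus a signal ratio from 0.5 to 1.5, limit read from the data, passing the limit was not always enough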
# Target sequence (O14786 whole entry, looked up): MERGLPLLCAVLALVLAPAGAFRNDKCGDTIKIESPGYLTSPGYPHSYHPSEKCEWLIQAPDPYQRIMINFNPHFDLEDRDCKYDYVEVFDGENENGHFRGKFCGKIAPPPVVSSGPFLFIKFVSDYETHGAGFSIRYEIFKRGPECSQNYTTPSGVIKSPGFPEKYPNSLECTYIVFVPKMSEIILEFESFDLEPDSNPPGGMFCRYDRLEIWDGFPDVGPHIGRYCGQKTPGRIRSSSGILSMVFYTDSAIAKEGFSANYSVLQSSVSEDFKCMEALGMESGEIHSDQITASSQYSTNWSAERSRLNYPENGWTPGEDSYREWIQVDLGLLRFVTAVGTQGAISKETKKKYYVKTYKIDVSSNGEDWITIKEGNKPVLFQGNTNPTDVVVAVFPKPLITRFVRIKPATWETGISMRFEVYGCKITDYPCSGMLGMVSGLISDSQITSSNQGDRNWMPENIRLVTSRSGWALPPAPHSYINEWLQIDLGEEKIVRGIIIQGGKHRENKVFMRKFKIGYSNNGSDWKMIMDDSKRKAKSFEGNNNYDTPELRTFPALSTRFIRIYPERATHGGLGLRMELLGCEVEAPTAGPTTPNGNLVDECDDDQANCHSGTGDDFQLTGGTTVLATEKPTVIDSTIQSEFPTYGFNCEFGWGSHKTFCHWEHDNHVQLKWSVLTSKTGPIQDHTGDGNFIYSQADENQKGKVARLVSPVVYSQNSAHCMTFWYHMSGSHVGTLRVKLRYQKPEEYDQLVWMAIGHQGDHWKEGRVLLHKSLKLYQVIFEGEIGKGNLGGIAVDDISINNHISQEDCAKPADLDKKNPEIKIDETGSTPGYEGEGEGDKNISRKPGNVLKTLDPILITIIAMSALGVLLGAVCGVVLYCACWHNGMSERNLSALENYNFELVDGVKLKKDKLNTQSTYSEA
# GSIS activator: GLuc luminescence reporter in INS-1E cells, primary screen for activators of glucose-dependent secretion of insulin; actives 0.61% (n = 370,000); INS-1E GLuc reporter insulin secretion, 2-3 h; activation, % at 16.6 µM;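 active = lowest replicate activation of at least 40%, so every replicate reaches that level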;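 note: 0% = median of neutral control wells and 100% = median of IBMX positive control wells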
# Numbers without * were called inactive; . = not tested or not shown; + = active, no number; ! = repeats disagree.
SMILES,ARNT TACC3 PPI,iPSC survival up,ABCB6 inh 2,CendR NRP1 mod,GSIS activator
C[C@]12CC[C@H](O)CC1=CC(=O)C1C2CC[C@]2(C)C(=O)[C@H](O)CC12 (stereo partly specified),-1,-1,105,19*,30
COC(=O)C[C@H]1CC[C@@H]2NC[C@@H](O)COC[C@H]2O1,-5,.,.,.,-5
COc1ccc(-c2cc(=Nc3ccccc3)c3cc(C)ccc3o2)cc1,5,-1,101,-5,-4
Cc1nn(Cc2ccc(Cl)cc2Cl)c(Cl)c1C(=O)Nc1ccc(OC(F)F)cc1,0,3,96,1,71*
CCOc1ccc(-n2c(O)c(N=Nc3c(C)n(C)n(-c4ccccc4)c3=O)c(=O)[nH]c2=O)cc1,60*,3,93,-25,-4
O=c1c2ccccc2nc(-c2ccco2)n1-c1ccccn1,0,6,99,32*,.
CCOC(=O)[C@]12Cc3cc(OC)ccc3[C@H]1N(C1CCCCC1)C(=O)c1cc(OC)ccc12,.,-2,100,-3,325*
COC(=O)C1=C(c2ccc(F)cc2OCc2ccccc2)C[C@@H]2CC[C@H]1N2C(=O)N1CCCC1,6,-4,94,27*,-38
Fc1ccc(CN2CC3NC(C2)C3c2ccc(Br)cc2)cc1 (stereo unspecified),.,.,.,.,10
CC(=O)N1C[C@@H]2C(c3ccccc3)[C@H](C1)N2C (stereo partly specified),.,.,.,.,-8
Cc1cc(Cl)ccc1C(=O)C1CCCN(Cc2ccon2)C1 (stereo unspecified),-6,-1,96,-4,8
COc1ccc(-c2ccc([C@@H]3[C@@H](CO)N4CCCCN(C(=O)Cc5ccccc5)C[C@H]34)cc2)cc1,-4,.,.,.,6
COC(=O)[C@@H]1[C@@H](CO)[C@@H]2Cn3c(ccc(C4=CCCCC4)c3=O)[C@H]1N2Cc1ccccc1OC,.,.,.,.,-4
CC(=O)c1ccc2c(c1)C1C(Cl)C(Sc3ccccc3[N+](=O)[O-])CC1C(C(=O)O)N2 (stereo unspecified),14,-3,105,31*,.
Cc1ccc(-c2cc(-c3ccccc3)cc(-c3ccccc3)[n+]2-c2ccccc2C(=O)O)cc1,3,-1,95,26*,-39
O=c1[nH]c(=O)n(Cc2ccco2)c(O)c1/C=N/N1CCCCC1,+,2,97,-80,15
Cc1ccc(C2(O)CCN3CCCCC32)cc1 (stereo unspecified),8,1,89,29*,.
Cn1c(O)c(C(c2ccccn2)c2c(O)n(C)c(=S)n(C)c2=O)c(=O)n(C)c1=S,18,0,97,-5,.
COc1cc2c(cc1OC)-c1c(OC)c(OC)cc3c1C(C2)N(C)CC3 (stereo unspecified),32,0,110,-14,-14
CC1=C[C@@H]2c3cccc4[nH]cc(c34)C[C@H]2N(C)C1,9,2,146,44*,-14
C=CCSc1nc2c(c(-c3ccsc3)c1C#N)CN(C)CC2,-2,2,122,-8,46*
C=CCn1c(O)c(N=Nc2c(C)n(C)n(-c3ccccc3)c2=O)c(=O)[nH]c1=S,63*,-1,97,-24,-6
O=C(O)c1cccc2c1NC(C(=O)O)C1CC(Sc3ccccc3[N+](=O)[O-])C(Cl)C21 (stereo unspecified),36,1,98,14,-24
COC(=O)[C@@H]1[C@@H](CO)[C@@H]2Cn3c(ccc(-c4ccncc4)c3=O)[C@H]1N2S(=O)(=O)c1ccccc1F,-4,.,.,.,5
CCn1c(NN=O)nc2ccccc21,48*,0,98,-1,0
SMILES,ARNT TACC3 PPI,iPSC survival up,ABCB6 inh 2,CendR NRP1 mod,GSIS activator
Cc1cc(Cl)ccc1OCC(=O)N1CCN(C)CC1,0,-1,93,23*,.
C[C@]12CCC3C(CCC4=C/C(=N/OCC(=O)NC(CCC(=O)O)C(=O)O)CC[C@@]43C)C1CCC2O (stereo partly specified),-11,-1,98,-9,44*
CCCCn1c(O)c(/C=C2/C=CC=N2)c(=O)[nH]c1=O,-14,0,99,-23,56*
Cc1cccc(S(=O)(=O)N2[C@@H]3Cn4c(ccc(-c5cccc(F)c5)c4=O)[C@H]2[C@@H](C(=O)O)[C@@H]3CO)c1,.,.,.,.,11
C=CCn1c(O)c(/C=C2/C=CC=N2)c(=O)[nH]c1=O,.,-2,102,0,27
CC=Cc1ccc2n(c1=O)C[C@H]1[C@H](CO)[C@@H](C(=O)OC)[C@@H]2N1CC1CC1 (mixture of isomers),-1,.,.,.,20
CC(C)CC#Cc1ccc([C@H]2[C@H](CO)N3CCCCN(C(=O)Cc4ccccn4)C[C@@H]23)cc1,5,.,.,.,-7
C[C@]12CCC3C(CCC4=C/C(=N/OCC(=O)NC(CCC(N)=O)C(=O)O)CC[C@@]43C)C1CCC2O (stereo partly specified),-8,0,96,3,10
C#C[C@]1(O)[C@H](O)CC2C3CC[C@H]4C[C@@H](O)CC[C@]4(C)C3CC[C@@]21C (stereo partly specified),.,2,98,8,24
CCN1[C@@H]2c3ccc(-c4cccc(OC)c4)c(=O)n3C[C@H]1[C@H](CO)[C@H]2C(=O)OC,0,.,.,.,24
Cc1nc2c(c(C)nn2-c2ccccc2)c(C)c1CCC(=O)N1CCC2(CC1)OCCO2,3,8,91,51*,.
CC1C(=O)OC2CCN3CC4OC4(COC(=O)C(C)(O)C1(C)O)C23 (stereo unspecified),7,2,94,26*,8
Clc1ccc(COC(Cn2ccnc2)c2ccc(Cl)cc2Cl)c(Cl)c1 (stereo unspecified),0,2,96,-10,49*!
CN1CCc2nc(SCc3ccccc3Br)c(C#N)cc2C1,7,2,189,-13,-9
COc1cc2c(cc1OC)-c1c3c(cc4c1[C@@H](C2)N(C)CC4)OCO3,35*,-4,101,9,3
CN(C)c1ccc([N+](=O)[O-])c([N+](=O)[O-])c1,-3,1,90,29*,-1
C/C=C/c1ccc(C2[C@H]3CNC[C@@H]2N3CC2CCCCC2)cc1 (stereo partly specified),.,.,.,.,5
CC(=O)OC1CC(OC2C(O)CC(OC3C(O)CC(OC4CCC5(C)C(CCC6C5CCC5(C)C(C7=CC(=O)OC7)CCC65O)C4)OC3C)OC2C)OC(C)C1OC1OC(CO)C(O)C(O)C1O (stereo unspecified),-53,-3,97,5,.
